# Results published in PubChem BioAssay.
# “And” between values parts separate entries of the source, which are not always exact repeats. Equal values may be shown once. The source made the active and inactive calls.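 Rule for the calls: active = compounds whose cell count with miR-34 switched on is under 0.7 times the count with it off; inactive = the rest.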
# Assay: sensitizers of A549 cells to miR-34 induction, primary screen, imaging, A549 dox-inducible miR-34, nuclei and caspase counts (AID 1347080); note: test concentration not given here
# Conditions: A549 miR-34 inducible, Hoechst nuclei count, 48 h; stronger effect = lower value; cell number ratio, induced over uninduced
row,Structure (SMILES),fold change
1,O=C(O)CCC/C=C\C[C@H]1C(=O)C=C[C@@H]1/C=C/[C@@H](O)CCc1ccccc1,0.944 (inactive)
2,O=C(O)CCC/C=C\C[C@@H]1[C@@H](CCC(=O)CCc2ccccc2)[C@H](O)C[C@@H]1O,0.934 (inactive)
3,CC1=C(CC/C(C)=C/CCC2C=CC(C3=CC(=O)OC3O)OC2O)C(C)(C)CCC1 (stereo not given),0.908 (inactive)
4,C[C@]12CC[C@@H]3c4cc(O)c(O)cc4CC[C@H]3[C@@H]1CC[C@@H]2O,0.847 (inactive)
5,CCCCC[C@H](O)CC[C@@H]1[C@@H](CCCCCCC(=O)O)[C@@H](O)C[C@H]1O,0.832 (inactive)
6,Cc1nc(COP(=O)(O)O)cc(CN(CCN(CC(=O)O)Cc2cc(COP(=O)(O)O)nc(C)c2O)CC(=O)O)c1O.[Mn],1.02 (inactive)
7,CN(C)CCCCCCOc1ccc(-n2ccnc2)cc1,1.01 (inactive)
8,CCCCCOc1ccccc1C(O)CC#CCCCC(=O)OC (stereo not given),0.937 (inactive)
9,CCCCCC(=O)CC[C@H]1[C@H](O)CC(=O)[C@@H]1CCCCCCC(=O)O,0.94 (inactive)
10,CCCCCCCCCCCCCC(=O)O,1.04 (inactive)
11,CCCCC[C@H](O)/C=C/[C@H]1C=CC(=O)[C@@H]1CCCCCCC(=O)OCC,0.941 (inactive)
12,CCCCCCCCCCCCCCCC(=O)NC(C)C,1.13 (inactive)
13,CCCCCCCCCCCCCCCC(=O)OC[C@@H](O)COP(=O)(O)O,0.985 (inactive)
14,CCCCC/C=C\C/C=C\C/C=C\C/C=C\CCCC(=O)SCC(O)CO (stereo not given),0.986 (inactive)
15,CCCCCCCCCCCCCCCC(=O)NC[C@@H](C)O,1.02 (inactive)
16,CCCCCCCCCC(=O)NC(CN1CCOCC1)C(O)c1ccccc1 (stereo not given),1.03 (inactive)
17,CCCCC/C=C\C=C1\C(=O)CC[C@@H]1C/C=C\CCCC(=O)O,0.94 (inactive)
18,O=C(O)CCC/C=C\C[C@H]1C(=O)C=C[C@@H]1CC[C@@H](O)CCc1ccccc1,0.93 (inactive)
19,[C-]#[N+]c1cc(-c2ccncc2)c(C)[nH]c1=O,0.91 (inactive)
20,CC(=O)[C@H]1[C@H](C#N)C[C@H]2[C@@H]3CC=C4C[C@@H](O)CC[C@]4(C)[C@H]3CC[C@@]21C,1.01 (inactive)

row,Structure (SMILES),fold change
1,CCCC[C@H](C)C[C@H](O)/C=C/[C@H]1[C@H](O)CC(=O)[C@@H]1CCCC/C=C/C(=O)O,0.92 (inactive)
2,CCCCCC/C=C\CCCC(=O)CC(=O)N[C@H]1CCOC1=O,1.06 (inactive)
3,Nc1nc2c([nH]c(=O)n2[C@H]2C[C@H](O)[C@@H](CO)O2)c(=O)[nH]1,0.857 (inactive)
4,CCCCC/C=C\C/C=C\CCCCCCCC(=O)O[C@H](COC(=O)CCCCCCCCCCCCCCC)COP(=O)(O)OCCN,0.789 (inactive)
5,O=C1O/C(=C/Br)CC[C@H]1c1cccc2ccccc12,1.14 (inactive)
6,COC(=O)C1=CC[C@@]23CC[C@@H]([C@@](C)(/C=C/C=C(\C)C(=O)O)OC2=O)[C@@]3(OC(C)=O)CC1,1.15 (inactive)
7,CC(C)Oc1ccc(Cc2ccc(NC3=NCCN3)cc2)cc1,0.976 (inactive)
8,CCNC(=O)CCC/C=C\C[C@@H]1[C@@H](CC[C@@H](O)CCc2ccccc2)[C@H](O)C[C@@H]1O,0.901 (inactive)
9,CCCCCCCCCCCC(=O)c1nc2ncccc2o1,0.934 (inactive)
10,O=P(O)(O)OC1C(O)C(OP(=O)(O)O)C(O)C(OP(=O)(O)O)C1O (stereo not given),0.967 (inactive)
11,CCCCC[C@@](C)(O)/C=C/[C@H]1C=CC(=O)[C@@H]1C/C=C\CCCC(=O)O,0.996 (inactive)
12,CCCCC[C@H](O)/C=C/[C@H]1C(=O)C[C@H](O)[C@@H]1C/C=C\CCCC(=O)NCCO,1.05 (inactive)
13,CCc1c(OCCCCCC(C)(C)c2nn[nH]n2)cc(O)cc1C(C)=O,1.03 (inactive)
14,CCCCC[C@H](O)/C=C/[C@@H]1[C@@H](C/C=C\CCCC(=O)NCCO)[C@@H](O)C[C@@H]1O,0.916 (inactive)
15,CC/C=C\C/C=C\C/C=C\CCCCCCCC(=O)NCCO,1.05 (inactive)
16,N[C@@H](CSCCB(O)O)C(=O)O,1.01 (inactive)
17,CCCCC[C@H](O)/C=C/[C@@H]1[C@@H](CCCCCCC(=O)O)[C@H](O)C[C@@H]1O,0.98 (inactive)
18,CCCCC[C@H](O)/C=C/[C@@H]1[C@@H](C/C=C\CCCC(=O)N(C)C)[C@@H](O)C[C@H]1O,0.94 (inactive)
19,O=C(CCCCc1ccccc1)C(F)(F)C(F)(F)F,0.952 (inactive)
20,CCCCC[C@H](O)/C=C/[C@H]1[C@H](O)CC(=O)[C@@H]1C/C=C/CCCC(=O)O,0.972 (inactive)

# Same assay, conditions: A549 miR-34 inducible, Hoechst nuclei count, 48 h; measured here: relative caspase fold change +Dox/-Dox
row,Structure (SMILES),fold change
1,O=C(O)CCC/C=C\C[C@H]1C(=O)C=C[C@@H]1/C=C/[C@@H](O)CCc1ccccc1,0.959
2,O=C(O)CCC/C=C\C[C@@H]1[C@@H](CCC(=O)CCc2ccccc2)[C@H](O)C[C@@H]1O,1.4
3,CC1=C(CC/C(C)=C/CCC2C=CC(C3=CC(=O)OC3O)OC2O)C(C)(C)CCC1 (stereo not given),0.704
4,C[C@]12CC[C@@H]3c4cc(O)c(O)cc4CC[C@H]3[C@@H]1CC[C@@H]2O,2.78
5,CCCCC[C@H](O)CC[C@@H]1[C@@H](CCCCCCC(=O)O)[C@@H](O)C[C@H]1O,1.1
6,Cc1nc(COP(=O)(O)O)cc(CN(CCN(CC(=O)O)Cc2cc(COP(=O)(O)O)nc(C)c2O)CC(=O)O)c1O.[Mn],0.746
7,CN(C)CCCCCCOc1ccc(-n2ccnc2)cc1,0.915 and 0.806
8,CCCCCOc1ccccc1C(O)CC#CCCCC(=O)OC (stereo not given),1.89
9,CCCCCC(=O)CC[C@H]1[C@H](O)CC(=O)[C@@H]1CCCCCCC(=O)O,1.43
10,CCCCCCCCCCCCCC(=O)O,1.03
11,CCCCC[C@H](O)/C=C/[C@H]1C=CC(=O)[C@@H]1CCCCCCC(=O)OCC,1.83
12,CCCCCCCCCCCCCCCC(=O)NC(C)C,0.996
13,CCCCCCCCCCCCCCCC(=O)OC[C@@H](O)COP(=O)(O)O,0.427
14,CCCCC/C=C\C/C=C\C/C=C\C/C=C\CCCC(=O)SCC(O)CO (stereo not given),0.486
15,CCCCCCCCCCCCCCCC(=O)NC[C@@H](C)O,0.848
16,CCCCCCCCCC(=O)NC(CN1CCOCC1)C(O)c1ccccc1 (stereo not given),0.968
17,CCCCC/C=C\C=C1\C(=O)CC[C@@H]1C/C=C\CCCC(=O)O,0.792
18,O=C(O)CCC/C=C\C[C@H]1C(=O)C=C[C@@H]1CC[C@@H](O)CCc1ccccc1,1.2
19,[C-]#[N+]c1cc(-c2ccncc2)c(C)[nH]c1=O,1.32
20,CC(=O)[C@H]1[C@H](C#N)C[C@H]2[C@@H]3CC=C4C[C@@H](O)CC[C@]4(C)[C@H]3CC[C@@]21C,1.04

row,Structure (SMILES),fold change
1,CCCC[C@H](C)C[C@H](O)/C=C/[C@H]1[C@H](O)CC(=O)[C@@H]1CCCC/C=C/C(=O)O,1.29
2,CCCCCC/C=C\CCCC(=O)CC(=O)N[C@H]1CCOC1=O,1.36
3,Nc1nc2c([nH]c(=O)n2[C@H]2C[C@H](O)[C@@H](CO)O2)c(=O)[nH]1,1.18
4,CCCCC/C=C\C/C=C\CCCCCCCC(=O)O[C@H](COC(=O)CCCCCCCCCCCCCCC)COP(=O)(O)OCCN,0.779
5,O=C1O/C(=C/Br)CC[C@H]1c1cccc2ccccc12,0.781
6,COC(=O)C1=CC[C@@]23CC[C@@H]([C@@](C)(/C=C/C=C(\C)C(=O)O)OC2=O)[C@@]3(OC(C)=O)CC1,0.682
7,CC(C)Oc1ccc(Cc2ccc(NC3=NCCN3)cc2)cc1,0.967
8,CCNC(=O)CCC/C=C\C[C@@H]1[C@@H](CC[C@@H](O)CCc2ccccc2)[C@H](O)C[C@@H]1O,1.65
9,CCCCCCCCCCCC(=O)c1nc2ncccc2o1,1.01
10,O=P(O)(O)OC1C(O)C(OP(=O)(O)O)C(O)C(OP(=O)(O)O)C1O (stereo not given),0.962
11,CCCCC[C@@](C)(O)/C=C/[C@H]1C=CC(=O)[C@@H]1C/C=C\CCCC(=O)O,1.14
12,CCCCC[C@H](O)/C=C/[C@H]1C(=O)C[C@H](O)[C@@H]1C/C=C\CCCC(=O)NCCO,1.15
13,CCc1c(OCCCCCC(C)(C)c2nn[nH]n2)cc(O)cc1C(C)=O,0.73
14,CCCCC[C@H](O)/C=C/[C@@H]1[C@@H](C/C=C\CCCC(=O)NCCO)[C@@H](O)C[C@@H]1O,1.36
15,CC/C=C\C/C=C\C/C=C\CCCCCCCC(=O)NCCO,0.865
16,N[C@@H](CSCCB(O)O)C(=O)O,1.73
17,CCCCC[C@H](O)/C=C/[C@@H]1[C@@H](CCCCCCC(=O)O)[C@H](O)C[C@@H]1O,1.16
18,CCCCC[C@H](O)/C=C/[C@@H]1[C@@H](C/C=C\CCCC(=O)N(C)C)[C@@H](O)C[C@H]1O,1.13
19,O=C(CCCCc1ccccc1)C(F)(F)C(F)(F)F,1.77
20,CCCCC[C@H](O)/C=C/[C@H]1[C@H](O)CC(=O)[C@@H]1C/C=C/CCCC(=O)O,1.22
